Results filed as inconclusive are left out. Activity calls are given as the source filed them. How the source made its calls: active means hit-call score of the fitted dose curve at least 0.9, where 1 is the maximum; inconclusive means response in the unintended direction; inactive means score below 0.9.
Assay: ATG_XTT_Cytotoxicity: Cytotoxicity Assessment in the Attagene TRANS-FACTORIAL HepG2 Assay (AID 2283584)
In short: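 Transfect HepG2 with GAL4-UAS reporter units, dose compound, incubate 24 h, then measure viable cell number by XTT. Fit concentration response against DMSO baseline.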
In the case of `COc1ccccc1OC`, the outcome is reported as “inactive”. In the case of `C[C@]12CC[C@H](O)CC1=CC[C@@H]1[C@@H]2CC[C@]2(C)C(=O)CC[C@@H]12`, the outcome is reported as “inactive”. In the case of `C[C@H]1CCCC(=O)CCC/C=C/c2cc(O)cc(O)c2C(=O)O1`, the outcome is reported as “inactive”. For `CNC`, the outcome was “inactive”. In the case of `Nc1cccc2ccccc12`, the outcome is reported as “inactive”. With `CCc1ccccc1C` the outcome was “inactive”. For `N#Cc1ccccn1`, the outcome was “inactive”.

Source: PubChem BioAssay (EPA / NIEHS)
